Data as given in PubChem BioAssay AID2535 (National Center for Advancing Translational Sciences (NCATS), 2010).
Unmarked numbers belong to inactive results. Calls follow the shape of the dose curve; as a rule, active = well fitted curve in the direction sought with a large enough effect; inconclusive = small, poorly fitted or top-dose-only effect, or effect the other way, or another doubt; inactive = no such curve, though single readings can be large or run the other way.

Target: Pyruvate kinase PKLR (Homo sapiens) (UniProt P30613)
Assay: Secondary Concentration-Response Assay for Activators of Human Liver Pyruvate Kinase: for Probe SAR;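 also: 0% = uninhibited enzyme wells on each plate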
Settings: purified hPK-L, ATP production, Kinase-Glo luminescence; series mostly up to 58.3 µM; activity change, positive = activation: at the top concentration
Text: NIH Chemical Genomics Center [NCGC]
Matthew G. Vander Heiden, M.D., Ph.D. [Harvard Medical School, 77 Avenue Louis Pasteur, Boston, MA 02115]
Human pyruvate kinase liver (hPK-L) enzyme was supplied as a highly purified (>95% pure) preparation from Harvard Medical School and assayed for its ability to generate ATP from ADP using phosphoenolpyruvate (PEP) as a substrate. ATP generation was detected in a coupled reaction by luciferase-mediated luminescence, an ATP-dependent process. Pyruvate kinase substrates, PEP and ADP, were present in the assay at Km and approximately 10-fold below Km respectively. The enzyme was assayed at an intermediate level of activity to screen for both inhibitors and activators.
NCGC Assay Protocol Summary for L-isoform:
Three uL of substrate mix (at r.t.) in assay buffer (50 mM Imidazole pH7.2, 50 mM KCl, 7 mM MgCl2, 0.01% Tween 20, 0.05% BSA) was dispensed into white solid bottom 1,536 well microtiter plates so that the final concentrations of substrates in the assay were 0.1 mM ADP and 0.5 mM PEP. 23 nL of compound were delivered by a pin tool and 1 uL of enzyme mix (final concentration of 0.1 nM) in assay buffer (4 degree Celsius) was added. Plates were incubated at room temperature for 1 hour. Two uL of detection mix (Kinase-Glo, Promega; at 4 degree Celsius protected from light) was added and luminescence read by a ViewLux (Perkin Elmer) at 1 second exposure/plate. Data were normalized to the uninhibited (row 31). Additionally, a no enzyme and 5-fold enzyme control was dispensed in row 32, split equally between the two conditions.

Pyruvate kinase PKLR (Homo sapiens), sequence (P30613 whole entry, looked up): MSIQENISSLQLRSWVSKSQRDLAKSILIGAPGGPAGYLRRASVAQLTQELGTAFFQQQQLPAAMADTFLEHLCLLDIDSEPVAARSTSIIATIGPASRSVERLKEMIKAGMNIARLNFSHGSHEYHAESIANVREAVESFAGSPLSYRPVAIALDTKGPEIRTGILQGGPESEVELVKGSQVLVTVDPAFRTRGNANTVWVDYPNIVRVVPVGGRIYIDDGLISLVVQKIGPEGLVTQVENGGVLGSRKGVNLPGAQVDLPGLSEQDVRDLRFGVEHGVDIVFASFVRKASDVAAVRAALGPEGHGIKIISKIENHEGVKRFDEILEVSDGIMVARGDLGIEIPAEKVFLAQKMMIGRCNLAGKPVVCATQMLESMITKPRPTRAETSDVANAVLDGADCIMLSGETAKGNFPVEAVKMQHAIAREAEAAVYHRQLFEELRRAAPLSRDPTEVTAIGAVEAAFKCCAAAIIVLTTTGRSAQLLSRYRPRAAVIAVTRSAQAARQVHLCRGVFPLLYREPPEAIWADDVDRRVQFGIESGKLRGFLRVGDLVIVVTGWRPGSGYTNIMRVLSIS

SMILES	activity change, positive = activation [%]
Cc1ccc(NS(=O)(=O)c2ccc3c(c2)n(C)c(=O)n3C)cc1C	7.5
Cc1ccc2nc(-c3cccs3)c(Nc3ccccc3)n2c1	-8.18
O=C1CCc2cc(S(=O)(=O)Nc3ccc(F)c(Cl)c3)ccc2N1	4.41
O=C1CCc2cc([S+](=O)([O-])Nc3ccc(N[S+](=O)([O-])c4ccc5c(c4)CCC(=O)N5)cc3)ccc2N1	6.99
Cc1ccccc1NS(=O)(=O)c1ccc2c(c1)CCC(=O)N2	6.63
O=C1CCc2cc(S(=O)(=O)Nc3cccc(Oc4ccccc4)c3)ccc2N1	2.11
Cc1ccc(N2C(=O)c3ccccc3C2=O)c(C)c1	0.619
Cc1ccc(NS(=O)(=O)c2ccc3c(c2)CCC(C)(C)O3)cc1C	7.91
O=C1c2ccccc2C(=O)N1c1ccc2ncccc2c1	5.86
Cc1ccc(NS(=O)(=O)c2ccc3c(c2)CCCC(=O)N3)cc1C	11.3
Cc1ccc(C)c(OC2=NS(=O)(=O)c3ccccc32)c1	-1.9
O=C1CCc2cc(S(=O)(=O)Nc3cccc(Cl)c3)ccc2N1	3.94
O=C1CCc2cc(S(=O)(=O)NCc3ccccc3)ccc2N1	4.67
Cc1ccc(NS(=O)(=O)c2ccc3c(c2)CC(=O)N3C)cc1C	17.1
Cc1ccc(OC2=NS(=O)(=O)c3ccccc32)cc1	3.19
CCCCN1C(=O)c2ccccc2C1=O	0.342
CSc1cc2c(s1)c1cnn(Cc3cccc(O)c3)c(=O)c1n2C	4.55
O=C1NS(=O)(=O)c2ccccc21	2.82
O=C1CCc2cc(S(=O)(=O)Nc3cccc(C(F)(F)F)c3)ccc2N1	-3.5
O=C1c2ccccc2C(=O)N1Cc1ccccn1	2.21

SMILES	activity change, positive = activation [%]
O=C1CCc2cc(S(=O)(=O)Nc3ccccc3F)ccc2N1	-10.2
O=C1c2ccccc2C(=O)N1C1CCCCC1	2.06
O=C1c2ccccc2C(=O)N1Cc1ccccc1	3.62
Cc1ccc(NC(=O)c2ccc3c(c2)CCC(=O)N3)cc1C	3.59
O=C1CCc2cc(S(=O)(=O)Nc3ccc4c(c3)CCC4)ccc2N1	17.1
COc1cccc(N2C(=O)c3ccccc3C2=O)n1	6.52
COc1cccc(NS(=O)(=O)c2ccc3c(c2)CCC(=O)N3)c1	8.7
O=C1c2ccccc2C(=O)N1c1cccc2cnccc12	-1.65
Cc1ccn2c(NCc3ccco3)c(-c3ccccc3)nc2c1	-11.5
Cc1cc(N2C(=O)c3ccccc3C2=O)n[nH]1	-12.2
O=C1c2ccccc2C(=O)N1c1cccc(O)c1	-8.54
Cc1ccc(Nc2c(-c3ccc(C)s3)nc3cccc(C)n23)cc1	6.05
O=C1CCc2cc(S(=O)(=O)Nc3cccc(F)c3)ccc2N1	-8.3
CN(C)c1cccc(S(=O)(=O)N2CCCN(S(=O)(=O)c3ccc4c(c3)OCCO4)CC2)c1	20
Cc1cc(N2C(=O)c3ccccc3C2=O)no1	-9.96
Cc1ccc(NS(=O)(=O)c2cc3c(cc2-c2ccccc2)NC(=O)CO3)cc1C	12.6
O=C1CCc2cc(S(=O)(=O)Nc3cccc(B(O)O)c3)ccc2N1	6.48
CNc1cccc(S(=O)(=O)N2CCCN(S(=O)(=O)c3ccc4c(c3)OCCO4)CC2)c1	22.2
Cc1ccc(NS(=O)(=O)c2ccc3c(c2)CCC(=O)N3)cc1	10.7
O=S1(=O)N=C(Oc2ccccc2Cl)c2ccccc21	2.37
